Measurements taken from the supplement of paper PMC4466140.

Each binder was assayed against AgAbp1 (assay: SPOT peptide array binding signal intensity (averaged, normalized) (arbitrary units (background-subtracted, floor 0; scale differs between SH3 domains)); higher = stronger binding of the SH3 domain to the peptide).
Method in brief: (§1)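 Binding signal is given in arbitrary units that differ between domains and is the normalized, background-subtracted spot intensity averaged across replicates. Each GST-SH3 fusion from one of four yeast species was made in E. coli BL21(DE3), purified on glutathione Sepharose and incubated at 10 μg/ml overnight at 4°C on cellulose-bound synthetic 15-mer peptides in which cysteines were replaced by serines. Detection used anti-GST antibody, an HRP anti-mouse secondary and luminol, followed by imaging and Genespotter quantification.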

Row | Binder | SPOT peptide array binding signal intensity
1 | ISPPASPPPEFDFSK | ≤ 0

The binders below were run against AgBbc1 in the same assay as above.
Method in brief: as §1

Row | Binder | SPOT peptide array binding signal intensity
2 | ISPPASPPPEFDFSK | ≤ 0

Each binder was assayed against AgBem1-D1 in the same assay as above.
Method in brief: as §1

Row | Binder | SPOT peptide array binding signal intensity
3 | ISPPASPPPEFDFSK | ≤ 0

What follows are binders tested against AgBzz1-D1 in the same assay as above.
Method in brief: as §1

Row | Binder | SPOT peptide array binding signal intensity
4 | ISPPASPPPEFDFSK | ≤ 0

What follows are binders tested against AgBzz1-D2 in the same assay as above.
Method in brief: as §1

Row | Binder | SPOT peptide array binding signal intensity
5 | ISPPASPPPEFDFSK | 22.5

What follows are binders tested against AgCyk3 in the same assay as above.
Method in brief: as §1

Row | Binder | SPOT peptide array binding signal intensity
6 | ISPPASPPPEFDFSK | ≤ 0

Each binder was assayed against AgFus1 in the same assay as above.
Method in brief: as §1

Row | Binder | SPOT peptide array binding signal intensity
7 | ISPPASPPPEFDFSK | 4

These binders were tested against AgHof1 in the same assay as above.
Method in brief: as §1

Row | Binder | SPOT peptide array binding signal intensity
8 | ISPPASPPPEFDFSK | ≤ 0

The binders below were run against AgHse1 in the same assay as above.
Method in brief: as §1

Row | Binder | SPOT peptide array binding signal intensity
9 | ISPPASPPPEFDFSK | 27.5

Each binder was assayed against AgLsb1 in the same assay as above.
Method in brief: as §1

Row | Binder | SPOT peptide array binding signal intensity
10 | ISPPASPPPEFDFSK | ≤ 0

These binders were tested against AgLsb4 in the same assay as above.
Method in brief: as §1

Row | Binder | SPOT peptide array binding signal intensity
11 | ISPPASPPPEFDFSK | ≤ 0

What follows are binders tested against AgMyo5 in the same assay as above.
Method in brief: as §1

Row | Binder | SPOT peptide array binding signal intensity
12 | ISPPASPPPEFDFSK | 781

The binders below were run against AgNbp2 in the same assay as above.
Method in brief: as §1

Row | Binder | SPOT peptide array binding signal intensity
13 | ISPPASPPPEFDFSK | ≤ 0

These binders were tested against AgRvs167 in the same assay as above.
Method in brief: as §1

Row | Binder | SPOT peptide array binding signal intensity
14 | ISPPASPPPEFDFSK | 0.333

These binders were tested against AgSho1 in the same assay as above.
Method in brief: as §1

Row | Binder | SPOT peptide array binding signal intensity
15 | ISPPASPPPEFDFSK | ≤ 0

The binders below were run against AgSla1-D1-D2 in the same assay as above.
Method in brief: as §1

Row | Binder | SPOT peptide array binding signal intensity
16 | ISPPASPPPEFDFSK | 5

What follows are binders tested against AgSla1-D3 in the same assay as above.
Method in brief: as §1

Row | Binder | SPOT peptide array binding signal intensity
17 | ISPPASPPPEFDFSK | ≤ 0

What follows are binders tested against CaAbp1-D1 in the same assay as above.
Method in brief: as §1

Row | Binder | SPOT peptide array binding signal intensity
18 | ISPPASPPPEFDFSK | ≤ 0

These binders were tested against CaAbp1-D2 in the same assay as above.
Method in brief: as §1

Row | Binder | SPOT peptide array binding signal intensity
19 | ISPPASPPPEFDFSK | 1.5

These binders were tested against CaBbc1 in the same assay as above.
Method in brief: as §1

Row | Binder | SPOT peptide array binding signal intensity
20 | ISPPASPPPEFDFSK | ≤ 0

What follows are binders tested against CaBem1-D1 in the same assay as above.
Method in brief: as §1

Row | Binder | SPOT peptide array binding signal intensity
21 | ISPPASPPPEFDFSK | ≤ 0

Each binder was assayed against CaBzz1-D1 in the same assay as above.
Method in brief: as §1

Row | Binder | SPOT peptide array binding signal intensity
22 | ISPPASPPPEFDFSK | ≤ 0

What follows are binders tested against CaBzz1-D2 in the same assay as above.
Method in brief: as §1

Row | Binder | SPOT peptide array binding signal intensity
23 | ISPPASPPPEFDFSK | 14.5

These binders were tested against CaCyk3 in the same assay as above.
Method in brief: as §1

Row | Binder | SPOT peptide array binding signal intensity
24 | ISPPASPPPEFDFSK | ≤ 0

The binders below were run against CaFus1 in the same assay as above.
Method in brief: as §1

Row | Binder | SPOT peptide array binding signal intensity
25 | ISPPASPPPEFDFSK | ≤ 0

Each binder was assayed against CaHof1 in the same assay as above.
Method in brief: as §1

Row | Binder | SPOT peptide array binding signal intensity
26 | ISPPASPPPEFDFSK | 1

Each binder was assayed against CaHse1 in the same assay as above.
Method in brief: as §1

Row | Binder | SPOT peptide array binding signal intensity
27 | ISPPASPPPEFDFSK | 1

The binders below were run against CaLsb1 in the same assay as above.
Method in brief: as §1

Row | Binder | SPOT peptide array binding signal intensity
28 | ISPPASPPPEFDFSK | ≤ 0

The binders below were run against CaLsb4 in the same assay as above.
Method in brief: as §1

Row | Binder | SPOT peptide array binding signal intensity
29 | ISPPASPPPEFDFSK | ≤ 0

These binders were tested against CaMyo5 in the same assay as above.
Method in brief: as §1

Row | Binder | SPOT peptide array binding signal intensity
30 | ISPPASPPPEFDFSK | 40

The binders below were run against CaNbp2 in the same assay as above.
Method in brief: as §1

Row | Binder | SPOT peptide array binding signal intensity
31 | ISPPASPPPEFDFSK | ≤ 0

Each binder was assayed against CaRvs167 in the same assay as above.
Method in brief: as §1

Row | Binder | SPOT peptide array binding signal intensity
32 | ISPPASPPPEFDFSK | 0.833

These binders were tested against CaRvs167-3 in the same assay as above.
Method in brief: as §1

Row | Binder | SPOT peptide array binding signal intensity
33 | ISPPASPPPEFDFSK | ≤ 0

These binders were tested against CaSho1 in the same assay as above.
Method in brief: as §1

Row | Binder | SPOT peptide array binding signal intensity
34 | ISPPASPPPEFDFSK | ≤ 0

These binders were tested against CaSla1-D1-D2 in the same assay as above.
Method in brief: as §1

Row | Binder | SPOT peptide array binding signal intensity
35 | ISPPASPPPEFDFSK | ≤ 0

Each binder was assayed against CaSla1-D3 in the same assay as above.
Method in brief: as §1

Row | Binder | SPOT peptide array binding signal intensity
36 | ISPPASPPPEFDFSK | 1.5

What follows are binders tested against ScAbp1 in the same assay as above.
Method in brief: as §1

Row | Binder | SPOT peptide array binding signal intensity
37 | ISPPASPPPEFDFSK | ≤ 0

The binders below were run against ScBbc1 in the same assay as above.
Method in brief: as §1

Row | Binder | SPOT peptide array binding signal intensity
38 | ISPPASPPPEFDFSK | ≤ 0

Each binder was assayed against ScBem1-D1 in the same assay as above.
Method in brief: as §1

Row | Binder | SPOT peptide array binding signal intensity
39 | ISPPASPPPEFDFSK | ≤ 0

These binders were tested against ScBzz1-D1 in the same assay as above.
Method in brief: as §1

Row | Binder | SPOT peptide array binding signal intensity
40 | ISPPASPPPEFDFSK | ≤ 0

Each binder was assayed against ScBzz1-D2 in the same assay as above.
Method in brief: as §1

Row | Binder | SPOT peptide array binding signal intensity
41 | ISPPASPPPEFDFSK | ≤ 0

What follows are binders tested against ScCyk3 in the same assay as above.
Method in brief: as §1

Row | Binder | SPOT peptide array binding signal intensity
42 | ISPPASPPPEFDFSK | ≤ 0

What follows are binders tested against ScFus1 in the same assay as above.
Method in brief: as §1

Row | Binder | SPOT peptide array binding signal intensity
43 | ISPPASPPPEFDFSK | ≤ 0

These binders were tested against ScHof1 in the same assay as above.
Method in brief: as §1

Row | Binder | SPOT peptide array binding signal intensity
44 | ISPPASPPPEFDFSK | ≤ 0

The binders below were run against ScHse1 in the same assay as above.
Method in brief: as §1

Row | Binder | SPOT peptide array binding signal intensity
45 | ISPPASPPPEFDFSK | ≤ 0

The binders below were run against ScLsb1 in the same assay as above.
Method in brief: as §1

Row | Binder | SPOT peptide array binding signal intensity
46 | ISPPASPPPEFDFSK | ≤ 0

These binders were tested against ScLsb2 in the same assay as above.
Method in brief: as §1

Row | Binder | SPOT peptide array binding signal intensity
47 | ISPPASPPPEFDFSK | ≤ 0

The binders below were run against ScLsb3 in the same assay as above.
Method in brief: as §1

Row | Binder | SPOT peptide array binding signal intensity
48 | ISPPASPPPEFDFSK | ≤ 0

Each binder was assayed against ScLsb4 in the same assay as above.
Method in brief: as §1

Row | Binder | SPOT peptide array binding signal intensity
49 | ISPPASPPPEFDFSK | ≤ 0

These binders were tested against ScMyo3 in the same assay as above.
Method in brief: as §1

Row | Binder | SPOT peptide array binding signal intensity
50 | ISPPASPPPEFDFSK | 1120

What follows are binders tested against ScMyo5 in the same assay as above.
Method in brief: as §1

Row | Binder | SPOT peptide array binding signal intensity
51 | ISPPASPPPEFDFSK | 428

These binders were tested against ScNbp2 in the same assay as above.
Method in brief: as §1

Row | Binder | SPOT peptide array binding signal intensity
52 | ISPPASPPPEFDFSK | ≤ 0

These binders were tested against ScPex13 in the same assay as above.
Method in brief: as §1

Row | Binder | SPOT peptide array binding signal intensity
53 | ISPPASPPPEFDFSK | ≤ 0

These binders were tested against ScRvs167 in the same assay as above.
Method in brief: as §1

Row | Binder | SPOT peptide array binding signal intensity
54 | ISPPASPPPEFDFSK | ≤ 0

Each binder was assayed against ScSho1 in the same assay as above.
Method in brief: as §1

Row | Binder | SPOT peptide array binding signal intensity
55 | ISPPASPPPEFDFSK | ≤ 0

Each binder was assayed against ScSla1-D1-D2 in the same assay as above.
Method in brief: as §1

Row | Binder | SPOT peptide array binding signal intensity
56 | ISPPASPPPEFDFSK | ≤ 0

These binders were tested against ScSla1-D3 in the same assay as above.
Method in brief: as §1

Row | Binder | SPOT peptide array binding signal intensity
57 | ISPPASPPPEFDFSK | 3.5

What follows are binders tested against SpAbp1-D1 in the same assay as above.
Method in brief: as §1

Row | Binder | SPOT peptide array binding signal intensity
58 | ISPPASPPPEFDFSK | ≤ 0

What follows are binders tested against SpBbc1 in the same assay as above.
Method in brief: as §1

Row | Binder | SPOT peptide array binding signal intensity
59 | ISPPASPPPEFDFSK | 2.5

These binders were tested against SpBzz1-D1 in the same assay as above.
Method in brief: as §1

Row | Binder | SPOT peptide array binding signal intensity
60 | ISPPASPPPEFDFSK | ≤ 0
